Rows were chosen to be rich in hits. Some 7.3% of all compounds tested hit in one or more screens of this group.
FMDV inh: antivirals against foot and mouth disease virus | 410,000 tested, 1.2% active | Potency, µM (series often up to 57.9 µM), without a hit: at the highest dose activity change, negative = inhibition, usual class: inhibitors | FMDV antiviral cell-based qHTS; calls by dose curve; tested in HEK293T cells; also: read-out not given here; potency is read from the fitted curve at half-maximal effect; nearly all actives have a fitted effect of over 45% in size
HCV inh: inhibitors of hepatitis C virus infection. Potency, µM (doses to about 41.8 µM), for the others: top-dose activity change, negative = inhibition, actives largely listed as inhibitors. 340,000 tested, 3.4% active. Huh7.5.1 HCVcc-Cre infection, luciferase reporter, 44 h. AID 651820; active = well fitted inhibition curve with a large enough effect; inconclusive = small, poorly fitted or top-dose-only effect, or another doubt; inactive = no such curve, though single readings can be large or run the other way; also: potency is read from the fitted curve at half-maximal effect
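Reporter virus HCVcc-Cre (~0.5 moi) infects cells exposed to compound; seeding density 1,000 cells/well with 4 h settling beforehand. Luminescence, 15 sec read, taken 44 h post-infection following a 15 min RT substrate incubation.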
HCMV antiviral: human cytomegalovirus inhibition; activity change, negative = inhibition, % at 57.5 µM; HFF cells, HCMV-luciferase reporter, 72 h; active compounds read low; 410,000 tested, 4.5% active; in the data active = activity change below about -60%; inconclusive = no clear call, values can overlap the other calls; inactive = above about -39%
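Human foreskin fibroblasts infected with luciferase-reporter HCMV at MOI 1 PFU/cell, compounds at two doses. Luciferase measured 72 h post infection; normalized to buffer-only basal and Salinomycin (10uM) controls.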
VACV Venus inh: vaccinia inhibition (Venus reporter); 330,000 tested, 0.46% active; Potency, µM (titrated, usually from 36.5 µM), for the others: at the highest dose activity change, negative = inhibition, hits mostly inhibitors; Vaccinia virus Venus reporter expression, fluorescence; AID 720580; calls by dose curve; tested in A549 cells; also: potency is read from the fitted curve at half-maximal effect; nearly all actives have a fitted effect of over 30% in size
VACV mCherry inh: inhibitors of vaccinia virus infection (mCherry reporter signal); AID 720579; Vaccinia virus mCherry reporter infection, fluorescence; 310,000 tested, 0.63% active; Potency, µM (series often up to 36.5 µM), inactives show at the highest dose activity change, negative = inhibition, hits mostly inhibitors; calls by dose curve; tested in A549 cells; also: potency is read from the fitted curve at half-maximal effect; nearly all actives have a fitted effect of over 35% in size
* hit, by the source's call; i = inactive; ? = inconclusive; / = not tested or not shown; [ ] = dose if it differs, or a comment. % is scaled to controls: 0 for no effect and ±100 for the full control effect.

SMILES	FMDV inh	HCV inh	HCMV antiviral	VACV Venus inh	VACV mCherry inh
COc1cc(C(=O)NCc2ccc(-c3nc4ccccc4s3)cc2)cc(OC)c1OC	7%	-8%	69	-20%	-3%
COc1ccc(Cn2c(=O)n(Cc3ccco3)c(=N)c3c4c(sc32)COC(C)(C)C4)cc1	-23%	13µM*	-24	?	/
C[C@@H](C(=O)OCC(=O)NCCc1ccc(S(N)(=O)=O)cc1)N1C(=O)C2CCCCC2C1=O (stereo partly specified)	-3%	-9%	-80*	/	/
CS(=O)(=O)c1ccc(-c2cccc3c2OC(CNC(=O)c2cc(C4CC4)[nH]n2)C3)cc1 (stereo unspecified)	-13%	/	/	2%	-8%
CCOC(=O)C(C)NC(=O)CCc1nnc2ccc(N3CCC(C)CC3)nn12 (stereo unspecified)	-1%	22%	3	/	/
COc1cccc(-c2ccc(O)c(CNCc3cccc4ccccc34)c2)n1	-5%	/	/	-12%	i
CCOc1ccc(CNC(=O)CCCn2c(=O)c3cccn3c3ccccc32)cc1	-9%	/	-9	-8%	-6%
CCOC(=O)C1=C(Cc2ccc(F)cc2)C(=O)c2ccccc2C1=O	?	7.9µM*	18	/	/
CN(C(=O)c1cccc(NC(=O)Cc2ccc(NC(=O)C3CCN(S(=O)(=O)c4cccc([N+](=O)[O-])c4)CC3)cc2)c1)C1CCCC1	-7%	-10%	-7	-11%	-10%
CCc1ccc(S(=O)(=O)NCCc2csc3nc(-c4ccccc4)nn23)s1	18%	/	-79*	-15%	-1%
NNC(=O)c1cc2ccccc2cc1O	6.3µM*	36%	-74*	-8%	-22%
CCc1ccc2occ(CC(=O)Nc3ccc(OC)c(Cl)c3)c2c1	28%	/	-19	-16%	-10%
CCc1ccc(C(=O)NNc2ccccc2F)cc1	66%	-2%	?	-3%	?
COc1cccc(CNC(=O)CCc2c(C)c3cc4c(C)coc4cc3oc2=O)c1	5%	/	-8	-4%	-9%
COc1ccc(N2CCN(c3ccnc4cc(Cl)ccc34)CC2)cc1	?	?	?	-2%	?
CCNc1ncc2nc(-c3ccc(F)cc3)c(=O)n(C[C@H]3CCCO3)c2n1	-12%	/	/	/	/
COc1ccc(Cn2c(C)c(C)c(C#N)c2NC(=O)Nc2cccc(C)c2)cc1	13%	-20%	-67*	-20%	?
COc1ccc(CNC(=O)C[C@@H]2C=C[C@@H](NS(=O)(=O)c3cccc(OC)c3)[C@@H](CO)O2)cc1	-20%	/	-37	-3%	-12%
COc1ccc(NC(=O)N(C)[C@H]2C[C@H]3c4[nH]c5ccc(-c6ccc(OC)cc6)cc5c4CCN3C[C@H]2[C@H](C)O)cc1	-22%	/	-104*	?	-29%
COC(=O)c1c(C)nc2ccccc2c1C(=O)O	-13%	17%	-8	4%	-6%
CN=c1scc(-c2ccc(F)cc2)n1/N=C/c1ccc(O)c(O)c1	1.3µM*	2.2µM*	-67*	-18%	?
COc1ccccc1NC(=O)CSc1nnc(NC(=O)Nc2ccc(C)cc2)s1	-8%	/	-86*	-15%[7.34 µM]	-6%[7.34 µM]
COc1ccc(C(=O)/C=C/c2ccc(OC)c(Cn3nnc4ccccc43)c2)cc1	13µM*	-25%	?	?	13µM*
Cc1ccc(Cl)cc1NC(=S)N(CCCN1CCN(C)CC1)Cc1cccs1	-8%	6.3µM*	-32	-18%	-23%
CCOc1ccc(NC(=O)NCCN2CCN(c3cc(Cl)ccc3C)CC2)cc1	-20%	/	-24	-1%	-1%
SMILES	FMDV inh	HCV inh	HCMV antiviral	VACV Venus inh	VACV mCherry inh
C=CCN1C(=O)N/C(=C/c2ccc(N3CCOCC3)o2)C1=O	/	-1%[0.335 µM]	-63*	/	/
O=C(NCC1CC1)C1=COC2=NC(=O)N(Cc3cccc(Cl)c3)CCN12	/	/	-7	/	/
CC(=O)Nc1cccc2c1Cc1cc([N+](=O)[O-])ccc1-2	-5%	16%	-98*	-11%	i
COCCCn1c(SCc2ccc(OC)cc2)nc2cc(OC)c(OC)cc2c1=N	-16%	?	0	/	/
CCOc1cc(N2CCOCC2)c(OCC)cc1NC(=O)Cc1cccc2ccccc12	6%	14µM*	1	-28%	-14%
O=C(NNc1ccccc1)c1ccc(Cl)c(Cl)c1	18%	?	-77*	-9%	-9%
CCc1cccc2c(C(=O)CSc3nnc(C4CC4)o3)c[nH]c12	-15%	5.6µM*	-6	/	/
Cc1ccccc1Oc1nc2c(C)cccn2c(=O)c1/C=C(\C#N)C(=O)Nc1c(C)n(C)n(-c2ccccc2)c1=O	32µM*	16%	77	-8%	i
Fc1cccc(Cc2c(-c3ccco3)nc3ccc(Br)cn23)c1	35µM*	/	57	2%	5%
Nc1nc2c(ncn2[C@@H]2O[C@H](C(=O)N[C@H](Cc3ccccc3)C(=O)NCCCc3ccccc3)[C@@H](O)[C@H]2O)c(=O)[nH]1	/	/	24	/	/
ClCCN(CCCl)c1ccc(/C=C/c2sc3ccccc3[n+]2CCCCI)cc1	/	/	/	i	304%
Cn1ncc2c(O/N=C(\N)c3ccc(C(C)(C)C)cc3)ncnc21	14µM*	5.6µM*	/	-12%[7.34 µM]	i[7.34 µM]
Cc1cccc(-c2cc3nc4c(c(N5CCOCC5)n3n2)CCCC4)c1	-26%	?	48	-20%	?
CCOC(=O)c1c(C)c(-c2ccccc2)n(CC(=O)Nc2cc(C)ccc2OC)c1C	-15%	/	0	-11%	-10%
CC1CCCN(CCS(=O)(=O)c2ccccc2)C1 (stereo unspecified)	25%	-5%	6	?	10µM*
O=C(/C=C/c1ccc(Cl)cc1)NC(=S)Nc1ccc(NC(=O)c2ccco2)cc1	-22%	?	-70*	-29%	-21%
COc1ccc(NC(=O)CCCn2nc(C)c3sc4ccccc4c3c2=O)cc1	-19%	/	-6	-5%	-10%
COc1ccccc1NC(=O)Cn1c(C)nc2c(sc(=S)n2Cc2ccco2)c1=O	-27%	13µM*	14	-5%[7.34 µM]	-16%[7.34 µM]
CC1CCN(C(=O)Cn2cc(SCC(=O)NCc3ccccc3)c3ccccc32)CC1	-4%	/	-85*	-10%	-1%
COc1ccc2sc3cccc(NCCN(C)C)c3c(=O)c2c1	17%	/	2	-27%	3%
CCc1cc(=O)oc2c(C)c(OC(C)C(=O)N3CC[C@@]4(O)CCCC[C@H]4C3)ccc12 (stereo partly specified)	0%	0.89µM*	21	-2%	-3%

Screens from PubChem.
